Screening results from PubChem BioAssay.
Sampled rows, rich in hits. Any-hit rate of the full collection: about 18%.
Six1-Eya2 blk = qHTS Assay for Inhibitors of the Six1/Eya2 Interaction. Homeobox protein SIX1 (Homo sapiens) + Protein phosphatase EYA2 (Homo sapiens), …. AlphaScreen GST-Six1/His-Eya2 binding, biochemical; stronger effect = lower value. activity change, % (concentration not given with the values). 360,000 compounds, 0.56% hits. AID 651725, 2012; in the data active = activity change below about -65%; inconclusive = mostly about -30% to -63%
Target sequence (O00167 whole entry, looked up): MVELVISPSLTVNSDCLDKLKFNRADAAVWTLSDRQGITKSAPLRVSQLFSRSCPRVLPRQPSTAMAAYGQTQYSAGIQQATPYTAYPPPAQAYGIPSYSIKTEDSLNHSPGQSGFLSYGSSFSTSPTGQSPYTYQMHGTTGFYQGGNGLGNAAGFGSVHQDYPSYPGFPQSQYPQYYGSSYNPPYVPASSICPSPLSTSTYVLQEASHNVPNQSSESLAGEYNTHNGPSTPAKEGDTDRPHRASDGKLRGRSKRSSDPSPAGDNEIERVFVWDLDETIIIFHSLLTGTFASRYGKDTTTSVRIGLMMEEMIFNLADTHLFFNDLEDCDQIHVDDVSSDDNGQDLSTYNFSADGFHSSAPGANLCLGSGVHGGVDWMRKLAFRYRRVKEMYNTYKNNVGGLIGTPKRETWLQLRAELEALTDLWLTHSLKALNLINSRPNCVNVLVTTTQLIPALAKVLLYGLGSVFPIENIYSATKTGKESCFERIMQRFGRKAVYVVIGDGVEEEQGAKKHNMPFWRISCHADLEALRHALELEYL
Target sequence (Q15475 whole entry, looked up): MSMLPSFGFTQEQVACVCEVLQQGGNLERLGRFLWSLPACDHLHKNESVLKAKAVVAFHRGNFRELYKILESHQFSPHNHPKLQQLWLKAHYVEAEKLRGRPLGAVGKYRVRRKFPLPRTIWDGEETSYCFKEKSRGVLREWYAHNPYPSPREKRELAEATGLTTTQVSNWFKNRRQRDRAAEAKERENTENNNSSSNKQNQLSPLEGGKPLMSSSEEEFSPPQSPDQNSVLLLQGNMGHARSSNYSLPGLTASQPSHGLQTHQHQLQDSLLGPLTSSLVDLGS
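Homogeneous AlphaScreen proximity assay pairing GST-Six1 with His-tagged Eya2 (added as 5X mix: 250 nM and 500 nM) in 50 mM Tris pH 8.0, 300 mM NaCl, 1 mM TCEP. Glutathione donor and nickel acceptor beads; 1 h, 37 °C, dark.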
IL1B secr inh = qHTS for Inhibitors of Inflammasome Signaling: IL-1-beta AlphaLISA Primary Screen. THP-1 LPS/ATP IL-1B secretion, AlphaLISA, 16 h; stronger effect = lower value. activity change, % at 57.5 µM. 360,000 compounds, 4.7% hits. AID 743279, 2014; in the data active = activity change below about -50%; inconclusive = mostly about -30% to -49%
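Secreted IL-1B measured by AlphaLISA bead assay after 16 h compound exposure of THP-1 cells; compounds (final up to 57.5 uM) added 1 h before LPS (250 ng/mL) and ATP (1.25 mM) stimulation; lower signal means less secretion.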
DT40 TDP1 CPT = qHTS for Inhibitors of human tyrosyl-DNA phosphodiesterase 1 (TDP1): qHTS in cells in presence of CPT; chicken DT40 Tdp1-/-;hTDP1 cells + 20 nM CPT, ATP luminescence, 48 h; Potency, µM (top dose mostly 46.2 µM), usual class: inhibitors; 420,000 compounds, 12% hits; also: nearly all actives have a fitted effect of over 55% in size
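Chicken DT40 Tdp1-/- cells stably complemented with human TDP1 were seeded at 400 cells/well in medium containing 20 nM camptothecin, exposed to pin-transferred compounds, and grown at 37 °C for at least 48 hr. Viability was read as ATP luminescence.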
TDP1 block = qHTS Assay for Inhibitors of Tyrosyl-DNA Phosphodiesterase (TDP1); Tyrosyl-DNA phosphodiesterase 1 (Homo sapiens), Q9NUW8; recombinant TDP1, AlphaScreen DNA substrate cleavage; Potency, µM (series often up to 130 µM), hits mostly inhibitors; 350,000 compounds, 0.28% hits; AID 485290, 2010; also: nearly all actives have a fitted effect of over 40% in size
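Enzyme-compound mixtures sat 15 min at room temperature, followed by a 5 min reaction with 15 nM final substrate and 10 min with AlphaScreen beads. Recombinant human Tdp1 was used at 1 nM final.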
DT40 TDP1 no CPT = qHTS for Inhibitors of human tyrosyl-DNA phosphodiesterase 1 (TDP1): qHTS in cells in absence of CPT; DT40 Tdp1-/- hTDP1 cells, no CPT, ATP luminescence, 48 h; Potency, µM (titrated, usually from 46.2 µM), hits mostly inhibitors; 420,000 compounds, 15% hits; AID 686978, 2013; also: nearly all actives have a fitted effect of over 55% in size
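Cells were dispensed at 400 per well, compounds added by pin tool, plates incubated ≥48 hr at 37 °C, then CellTiter-Glo added for 30 min at room temperature before luminescence reading. Line: DT40 Tdp1-/- complemented with hTDP1; camptothecin omitted.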
CtBP-E1A blk = qHTS Assay for Inhibitors of the CtBP/E1A Interaction | AlphaScreen GST-E1A/His-CtBP binding, 1536-well; stronger effect = lower value | 340,000 compounds, 0.49% hits | activity change, % (no concentration beside the values); in the data active = activity change below about -65%; inconclusive = mostly about -30% to -63%
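In 5 uL wells, 23 nL compound meets equimolar GST-E1A and His-CtBP (5X stock 125 nM each) for 2 h, 37 °C. Beads (5X, 50 ug/mL) then 1 h, 37 °C, dark.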
Numbers stand for hits. Unless noted, calls follow the shape of the dose curve; as a rule, active = well fitted curve in the direction sought with a large enough effect; inconclusive = small, poorly fitted or top-dose-only effect, or another doubt; inactive = no such curve, though single readings can be large; an effect the other way counts as inactive or inconclusive.

For O=C(COC(=O)c1cc(=O)[nH]c2ccccc12)Nc1ccc(Cl)cn1 the results were Six1-Eya2 blk inactive, IL1B secr inh inactive, DT40 TDP1 CPT inactive, DT40 TDP1 no CPT inactive and CtBP-E1A blk inactive.
`COc1ccc(-c2cc3c(=O)n(CC(=O)NCCCN4CCN(Cc5ccccc5)CC4)ncn3n2)cc1` gave Six1-Eya2 blk inactive, IL1B secr inh inactive, DT40 TDP1 CPT 9.2µM, TDP1 block inactive and DT40 TDP1 no CPT 5.2µM.
Screening COc1ccc(-n2cc(-c3ccccc3)nc2SC)cc1 returned Six1-Eya2 blk inactive, IL1B secr inh inactive, DT40 TDP1 CPT inconclusive, TDP1 block inactive, DT40 TDP1 no CPT inactive and CtBP-E1A blk inactive.
Screening COc1ccccc1CNC(=O)c1cc2c(s1)-c1ccccc1OC2 returned DT40 TDP1 CPT inconclusive, TDP1 block inactive and DT40 TDP1 no CPT inconclusive.
For CCOc1ccc(NC(=O)CN(C)C(=O)c2csc3c2CCCC3)cc1OCC the results were Six1-Eya2 blk inactive, IL1B secr inh inactive, DT40 TDP1 CPT inconclusive, TDP1 block inactive, DT40 TDP1 no CPT inconclusive and CtBP-E1A blk inactive.
`Cc1ccc(S(=O)(=O)N2CCc3cc(C(=O)Nc4c(C)cccc4C(C)C)ccc32)cc1` gave DT40 TDP1 CPT inconclusive, TDP1 block inactive and DT40 TDP1 no CPT inconclusive.
CN(C)c1ccc(C(=O)NC2CCCc3ccccc32)cc1 (centres undefined) was read as Six1-Eya2 blk inactive, IL1B secr inh inactive, DT40 TDP1 CPT inconclusive, TDP1 block inactive, DT40 TDP1 no CPT inconclusive and CtBP-E1A blk inactive.
Screening COc1cc(CN(CC2CCCO2)C(=O)c2ccco2)cc(OC)c1OC (centres undefined) returned Six1-Eya2 blk inactive, IL1B secr inh inactive, DT40 TDP1 CPT inactive, TDP1 block inactive, DT40 TDP1 no CPT inactive and CtBP-E1A blk inactive.
For CN(C)c1ccc(/C=C(/C#N)C(=O)Nc2nc3c(s2)CCN(Cc2ccccc2)C3)cc1 the results were Six1-Eya2 blk inactive, IL1B secr inh inactive, DT40 TDP1 CPT inconclusive, DT40 TDP1 no CPT inconclusive and CtBP-E1A blk inactive.
For Cc1ccnc(NC2(C(F)(F)F)N=C3SCCN3C2=O)c1 (centres undefined) the results were Six1-Eya2 blk inactive, IL1B secr inh inactive, DT40 TDP1 CPT inactive, TDP1 block inactive, DT40 TDP1 no CPT inactive and CtBP-E1A blk inactive.
Screening CN(Cc1ccccc1)C(=O)c1ccc(NC(=O)Cc2ccc(NC(=O)C3CCCN(C(=O)C4CCC4)C3)cc2)cc1 (centres undefined) returned Six1-Eya2 blk inactive, IL1B secr inh inactive, DT40 TDP1 CPT inactive, DT40 TDP1 no CPT inconclusive and CtBP-E1A blk inactive.
`O=C(NCc1cc2ccccc2[nH]1)c1ccccc1F` gave Six1-Eya2 blk inactive, IL1B secr inh -63.7, DT40 TDP1 CPT inactive, DT40 TDP1 no CPT inactive and CtBP-E1A blk inactive.
Screening COc1cc(OC)c(NC(=S)Nc2cc(Cl)cc(Cl)c2)cc1Cl returned Six1-Eya2 blk inactive, IL1B secr inh -91, DT40 TDP1 CPT inconclusive, TDP1 block inactive, DT40 TDP1 no CPT inconclusive and CtBP-E1A blk inactive.
CC1CC(Nc2ccccc2)c2ccccc2N1C(=O)c1ccncc1 (centres undefined) was read as Six1-Eya2 blk inactive, IL1B secr inh inactive, DT40 TDP1 CPT 9.2µM, TDP1 block inactive, DT40 TDP1 no CPT 8.2µM and CtBP-E1A blk inactive.
Screening O=C(c1[nH]ncc1-c1ccccc1)C1CO1 (centres undefined) returned Six1-Eya2 blk inactive, IL1B secr inh -73, DT40 TDP1 CPT 9.2µM, TDP1 block inactive, DT40 TDP1 no CPT 13µM and CtBP-E1A blk inactive.
`CC(Sc1nncn1C)C(=O)Nc1ccc(Cl)cn1` (centres undefined) gave Six1-Eya2 blk inactive, IL1B secr inh inactive, DT40 TDP1 CPT inactive, TDP1 block inactive, DT40 TDP1 no CPT inactive and CtBP-E1A blk inactive.
Cc1ccccc1CS(=O)(=O)Cc1ccc(C(=O)NCc2cccnc2)o1 was read as Six1-Eya2 blk inactive, IL1B secr inh inactive, DT40 TDP1 CPT inactive, TDP1 block inactive, DT40 TDP1 no CPT inactive and CtBP-E1A blk inactive.
Cc1ccc(C)n1-c1ccc(C(=O)NCC2CCCO2)cc1 (centres undefined) was read as Six1-Eya2 blk inactive, IL1B secr inh inconclusive, DT40 TDP1 CPT 12.6µM, TDP1 block inactive, DT40 TDP1 no CPT 12.6µM and CtBP-E1A blk inactive.
Screening Cc1ccc(-c2noc(-c3nnn(CC(=O)Nc4cc(C)cc(C)c4)c3N)n2)cc1 returned DT40 TDP1 CPT 1.3µM, TDP1 block inactive and DT40 TDP1 no CPT 1.5µM.
Cc1ccc(N2C(=O)c3[nH]nc(-c4ccc(Cl)cc4)c3C2c2ccc(F)cc2)cc1 (centres undefined) was read as DT40 TDP1 CPT 14.6µM, TDP1 block inactive and DT40 TDP1 no CPT 20.6µM.
`COc1ccc(C(=O)/C(Br)=C\C(=O)O)cc1` gave DT40 TDP1 CPT 2.7µM and DT40 TDP1 no CPT inconclusive.
For CCN1CCN(Cc2ccc(NC(=O)c3ccc(C)c(NC(=O)c4cncc(-c5cccs5)c4)c3)cc2C(F)(F)F)CC1 the results were Six1-Eya2 blk inactive, IL1B secr inh -110, DT40 TDP1 CPT 2.3µM, DT40 TDP1 no CPT 1.6µM and CtBP-E1A blk inactive.
For CC(CC(=O)N1CCN(c2ccccc2)CC1)S(=O)(=O)c1ccc2c(c1)NC(=O)CO2 (centres undefined) the results were Six1-Eya2 blk inactive, IL1B secr inh inactive, DT40 TDP1 CPT 20.6µM, TDP1 block inactive, DT40 TDP1 no CPT inconclusive and CtBP-E1A blk inactive.
`O=C(CN1CCN(S(=O)(=O)c2ccc(F)cc2)CC1)Nc1ccc2c(c1)OCCO2` gave Six1-Eya2 blk inactive, IL1B secr inh inactive, DT40 TDP1 CPT inactive, TDP1 block inactive, DT40 TDP1 no CPT inactive and CtBP-E1A blk inactive.
For NC(=O)CCC(=O)N1CCCC(C(=O)c2ccc(C(F)(F)F)cc2)C1 (centres undefined) the results were Six1-Eya2 blk inactive, IL1B secr inh inactive, DT40 TDP1 CPT inactive, DT40 TDP1 no CPT inactive and CtBP-E1A blk inactive.
